# Results reported in PubChem BioAssay AID504534 (National Center for Advancing Translational Sciences (NCATS), 2011).
# Inconclusive results are not listed. Values without a mark were called inactive. Active and inactive are the calls of the source. Calls follow the shape of the dose curve; as a rule, active = well fitted curve in the direction sought with a large enough effect; inconclusive = small, poorly fitted or top-dose-only effect, or another doubt; inactive = no such curve, though single readings can be large or run the other way.
# Experiment: Secondary Assay for Inhibitors of Human Cdc-like kinase 4 (Clk4): HEK-293 Cell Viability Assay;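 also: cytotoxic hits lower the ATP light signal so activity reflects loss of viability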; as to activity change, negative = cytotoxicity: % of control where 0% means no effect
# Conditions: HEK-293 viability, ATP luminescence (CellTiter-Glo), 24/48 h; series mostly up to 46.1 µM; activity change, negative = cytotoxicity: at the top concentration
# Protocol: NIH Molecular Libraries Probe Production Centers Network [MLPCN] NIH Chemical Genomics Center [NCGC] MLPCN Grant: 1R03MH084827-01 Assay Submitter (PI): Tom Misteli NCGC Assay Overview: Cytotoxicity of the active compounds in the Clk4 screens was assessed using the CellTiter-Glo Luminescent Cell Viability Assay kit (Promega, USA) in the HEK-293 (ATCC) cell line. CellTiter-Glo measures the intracellular ATP present in metabolically active cells using Ultra-Glo as the luciferase to detect ATP levels. In brief, the luciferase in the buffer catalyzes the oxidation of luciferin to oxyluciferin and light which is dependent on ATP. […] Wells treated with various concentrations of cycloheximide (Sigma) and DMSO, and wells with media alone were used as positive and negative controls, respectively. […] [1] http://www.promega.com/tbs/tb288/tb288.pdf
# NCGC Assay Protocol Summary: HEK-293 cells were grown in a flask up to 80% confluence. Cells were trypsinized, washed, and resuspended in MEM Eagle + 10% FBS + 1% pen-strep media at a concentration of 120 cells/uL. Five uL/well of cell solution was dispensed into a 1536-well assay plates (Greiner, solid white medium-binding plates) with Aurora Discovery BioRAPTR Flying Reagent Dispenser (FRD; Beckton-Dickenson). Cells were pre-incubated at 37 degree Celsius, 5% CO2 for four hours. Compound and control solutions (23nL) were then transferred to the assay plate using the Kalypsys 1536-pin tool. Assay plates were re- incubated at 37 degree Celsius, 5% CO2. After 24 or 48 hours, five uL of CellTiter Glo detection reagent was added. Luminescence signal was read with Perkin Elmer ViewLux plate reader after 30 min room temperature incubation.
# Potency is read from the fitted curve at half-maximal effect.
Compound,"activity change, negative = cytotoxicity",Potency
CC(O)c1ccc(-c2ccc3ncnc(NCCc4cnc[nH]4)c3c2)o1 (stereo not given),-4.9%,
CS(=O)(=O)CCNCc1ccc(-c2ccc3ncnc(Nc4ccc(OCc5cccc(F)c5)c(Cl)c4)c3c2)o1,4.65%,
c1nc(NCC2CCOC2)c2cc(-c3ccc4c(c3)OCO4)ccc2n1 (stereo not given),4.83%,
CCOC(=O)c1ccoc1-c1ccc2ncnc(NCCc3cnc[nH]3)c2c1,0.328%,
Fc1cccc(CNc2ncnc3ccc(-c4ccccc4Cl)cc23)c1,-7.67%,
Fc1cccc(CNc2ncnc3ccc(-c4ccc5c(c4)OCO5)cc23)c1,4.03%,
Cc1csc(CNc2ncnc3ccc(-c4ccc5c(ccn5C)c4)cc23)c1,-23.1%,
COc1cccc(Nc2ncc3ncc(=O)n(C)c3n2)c1,-7.13%,
Fc1c(-c2ccc3ncnc(NCc4cccs4)c3c2)ccc2c1OCO2,-2.4%,
Cc1csc(CNc2ncnc3ccc(-c4ccc5c(c4)OCO5)cc23)c1,-4.14%,
CC(O)c1ccc(-c2ccc3ncnc(N4CCOCC4)c3c2)o1 (stereo not given),0.411%,
COc1cccc(Nc2ncc3nc(-c4cn(C)c5ccccc45)c(=O)n(CCC#N)c3n2)c1,,7.91 µM (active)
Cn1cncc1CNc1ncnc2ccc(-c3ccc4c(c3)OCO4)cc12,-1.99%,
C#Cc1cccc(Nc2ncnc3cc(OCCOC)c(OCCOC)cc23)c1,-11.6%,
c1nc(OCc2cnc[nH]2)c2cc(-c3ccc4c(c3)OCO4)ccc2n1,5.34%,
c1csc(CNc2ncnc3ccc(-c4ccc5c(c4)OCO5)cc23)n1,-13.1%,
COc1cccc(-c2ccc3ncnc(NCc4cccc(C)c4)c3c2)c1,7.31%,
COc1cccc(-c2ccc3ncnc(NCc4cccs4)c3c2)c1,-9.42%,
CN(CC(=O)O)c1ncnc2ccc(-c3ccc4c(c3)OCO4)cc12,-7.63%,
CC(=O)c1ccc(-c2ccc3ncnc(NCc4ccc(C)o4)c3c2)o1,-5.25%,

Compound,"activity change, negative = cytotoxicity",Potency
c1cncc(CNc2ncnc3ccc(-c4ccc5c(c4)OCCO5)cc23)c1,14.9%,
Cc1ccc(CNc2ncnc3ccc(-c4ccc([C@@H](C)O)o4)cc23)o1,,inactive
C[C@@H](O)c1ccc(-c2ccc3ncnc(NCc4cccs4)c3c2)o1,,inactive
Cc1ccc(CN(C)c2ncnc3ccc(-c4ccc(C(=O)O)o4)cc23)o1,-15.1%,
Cc1ccsc1CNc1ncnc2ccc(-c3ccc4c(c3)OCO4)cc12,-13.2%,
Cc1csc(CNc2ncnc3ccc(-c4cccnc4)cc23)c1,0.236%,
O=C(O)c1ccc(-c2ccc3ncnc(NCCc4cnc[nH]4)c3c2)o1,0.179%,
c1nc(NCc2ccc3c(c2)OCO3)c2cc(-c3ccoc3)ccc2n1,-9.32%,
Cc1cccc(-c2ccc3ncnc(NCc4cc(C)cs4)c3c2)c1,-15.7%,
Clc1ccccc1-c1ccc2ncnc(NCc3cccnc3)c2c1,11.7%,
c1cncc(-c2ccc3ncnc(NCc4ccc5c(c4)OCO5)c3c2)c1,3.84%,
CC(C)(C)CNc1ncnc2ccc(-c3ccc4c(c3)OCO4)cc12,6.96%,
Cc1ccc(CN(C)c2ncnc3ccc(-c4ccc(CO)n4C)cc23)o1,-21.2%,
CC(Nc1ncnc2ccc(-c3ccc4c(c3)OCO4)cc12)c1ccco1 (stereo not given),-15.7%,
CN1CCCC1CCNc1ncnc2ccc(-c3ccc4c(c3)OCO4)cc12 (stereo not given),-13.2%,
Cc1cccc(-c2ccc3ncnc(NCc4cccc(F)c4)c3c2)c1,-6.26%,
CN(C)CCCNc1ncnc2ccc(-c3ccc4c(c3)OCO4)cc12,-0.0763%,
c1nc(NCC2CCCCC2)c2cc(-c3ccc4c(c3)OCO4)ccc2n1,-14.3%,
Cc1ccc(CNc2ncnc3ccc(-c4ccc(C(=O)O)o4)cc23)o1,-11.4%,
Cc1cccc(CNc2ncnc3ccc(-c4ccc5c(ccn5C)c4)cc23)c1,-29.1%,
